USP8 inh – human USP8 deubiquitinase inhibition; inhibition, % at 20 µM; 47,000 tested, 4.2% active; AID 1645853; P40818; purified USP8, Ub-rhodamine cleavage fluorescence, 30 min
USP17 block – human USP17-like deubiquitinase inhibition | A8MUK1 | purified USP17, Ub-rhodamine cleavage fluorescence, 3 h | inhibition, % at 50 µM | 47,000 tested, 6.5% active | AID 1645855
USP28 inh – inhibitors of human USP28 deubiquitinase; AID 1645857; Q96RU2; purified USP28, Ub-rhodamine cleavage fluorescence, 30 min; 47,000 tested, 3% active; inhibition, % at 25 µM
USP30 inh – human USP30 deubiquitinase inhibition. 47,000 tested, 5.3% active. Q70CQ3. AID 1645860. inhibition, % at 25 µM. purified USP30, Ub-rhodamine cleavage fluorescence
USP10 inh – blocks human USP10 ubiquitin-rhodamine cleavage | purified USP10, Ub-rhodamine fluorescence, 60 min | inhibition, % at 20 µM | 47,000 tested, 1.1% active | AID 1645856
Target sequence (Q14694 whole entry, looked up): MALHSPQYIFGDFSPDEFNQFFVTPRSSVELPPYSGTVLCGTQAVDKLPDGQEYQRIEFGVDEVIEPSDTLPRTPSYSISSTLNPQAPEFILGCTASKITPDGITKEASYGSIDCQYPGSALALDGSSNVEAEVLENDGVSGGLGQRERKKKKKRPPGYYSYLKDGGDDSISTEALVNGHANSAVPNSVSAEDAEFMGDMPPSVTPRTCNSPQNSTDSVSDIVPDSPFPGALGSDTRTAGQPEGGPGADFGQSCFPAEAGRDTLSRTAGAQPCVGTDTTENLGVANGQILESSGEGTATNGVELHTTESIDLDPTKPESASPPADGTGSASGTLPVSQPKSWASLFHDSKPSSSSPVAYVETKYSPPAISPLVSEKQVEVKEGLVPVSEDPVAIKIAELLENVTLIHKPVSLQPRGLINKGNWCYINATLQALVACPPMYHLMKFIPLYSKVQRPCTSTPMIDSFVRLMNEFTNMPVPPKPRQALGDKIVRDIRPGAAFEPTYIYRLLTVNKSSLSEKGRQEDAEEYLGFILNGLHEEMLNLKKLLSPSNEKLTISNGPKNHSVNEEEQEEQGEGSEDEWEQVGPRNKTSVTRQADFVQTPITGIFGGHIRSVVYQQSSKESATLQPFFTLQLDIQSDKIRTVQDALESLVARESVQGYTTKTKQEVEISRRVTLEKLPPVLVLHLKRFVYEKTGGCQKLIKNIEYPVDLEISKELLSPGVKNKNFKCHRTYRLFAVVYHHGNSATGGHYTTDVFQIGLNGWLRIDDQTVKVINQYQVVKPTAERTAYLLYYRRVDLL
An asterisk follows results filed as active. Compounds with a hit are over-represented: about 14% of the library has one in this group of screens. No stated cut-off is given here; in the data, active means inhibition above about 30%; inactive means the rest.

What do the screens show for `CC(=O)Nc1cc(-c2cccc(O)c2)cn2c(-c3cnn(C)c3)cnc12`?
USP8 inh: -9; USP17 block: 61*; USP28 inh: 13; USP30 inh: 36*; USP10 inh: -5

How did CCN1CCN(c2ccc(C(=O)OC)cc2NC(=O)c2sc3cc(Cl)ccc3c2Cl)CC1 do in these assays?
USP8 inh: 20; USP17 block: 12; USP28 inh: 13; USP30 inh: 48*; USP10 inh: 1

What do the screens show for `NC(=O)C1CCN(CCOc2ccc(-c3[nH]ncc3-c3ccc(Cl)cc3)c(O)c2)CC1`?
USP8 inh: 77*; USP17 block: 21; USP28 inh: -9; USP30 inh: -22; USP10 inh: -3

Results for Cc1cc2oc(=O)cc(COC(=O)c3ccc4[nH]c(C)c(C)c4c3)c2cc1Cl ?
USP8 inh: 23; USP17 block: 46*; USP28 inh: -2; USP30 inh: -98; USP10 inh: 6

What do the screens show for `Cc1cc(NC(=O)COc2ccc(F)c(Cl)c2)no1`?
USP8 inh: 9; USP17 block: 13; USP28 inh: 40*; USP30 inh: 12; USP10 inh: -2

Results for O=C(Cn1cnc(S(=O)(=O)N2CCCCC2)c1)Nc1ccc2c(c1)OCO2 ?
USP8 inh: 59*; USP17 block: 35*; USP28 inh: -2; USP30 inh: -23; USP10 inh: 0

How did Cc1ccc(NC(=O)c2nc3c(s2)CCCN3c2ccccc2)cn1 do in these assays?
USP8 inh: -325; USP17 block: -38; USP28 inh: -2; USP30 inh: -2; USP10 inh: -8

Results for O=C(Nc1cc(F)c2nc(N3CCOCC3)ccc2c1)C1CCCCC1 ?
USP8 inh: 71*; USP17 block: 22; USP28 inh: -8; USP30 inh: -38; USP10 inh: -8

Results for Cc1ccccc1CNC(=O)C1CCN(c2ccncc2)CC1 ?
USP8 inh: -13; USP17 block: -6; USP28 inh: -6; USP30 inh: -19; USP10 inh: 0

What do the screens show for `COc1cc2oc(=O)c(CC(=O)N[C@H](C(=O)O)C(C)C)c(C)c2cc1OC`?
USP8 inh: 23; USP28 inh: 15; USP30 inh: 23; USP10 inh: 3

How did CCc1nc(SCC(=O)Nc2cc(Cl)ccc2C)c2oc3ccccc3c2n1 do in these assays?
USP8 inh: 26; USP17 block: 54*; USP28 inh: 14; USP30 inh: 68*; USP10 inh: 20

How did Cn1c(CCC(=O)Nc2ccc3c(c2)CCC3)nc2cc(S(=O)(=O)N3CCOCC3)ccc21 do in these assays?
USP8 inh: -6; USP17 block: 48*; USP28 inh: 6; USP30 inh: 33*; USP10 inh: -5

How did CC(=O)NCc1ccc2[nH]c3c(c2c1)CCCC3 do in these assays?
USP8 inh: -8; USP17 block: -24; USP28 inh: -22; USP30 inh: -85; USP10 inh: -2

What do the screens show for `CC(C)OCCCn1c(=O)c2ccccc2n2c(CCC(=O)NC3CCN(Cc4ccccc4)CC3)nnc12`?
USP8 inh: -14; USP17 block: 1; USP28 inh: -20; USP30 inh: -30; USP10 inh: -6

Results for O=C(CSc1ccc2ccccc2c1)Nc1ccc2c(c1)OCCCO2 ?
USP8 inh: -66; USP17 block: 4; USP28 inh: 21; USP30 inh: 12; USP10 inh: 5

How did Cn1c(SCc2ccccc2)nnc1-c1csc(-c2ccccc2)n1 do in these assays?
USP8 inh: 22; USP17 block: 38*; USP28 inh: 41*; USP30 inh: 53*; USP10 inh: 19

Results for O=C(Cn1c(C(F)(F)F)nc2cc3c(cc21)OCCO3)NC1CCCC1 ?
USP8 inh: 0; USP17 block: 35*; USP28 inh: -6; USP30 inh: 3; USP10 inh: 0

What do the screens show for `COc1ccc(CC(=O)Nc2nc3c(s2)CCC3)cc1`?
USP8 inh: 23; USP17 block: 13; USP28 inh: 22; USP30 inh: -3; USP10 inh: -1

What do the screens show for `COc1cc2c(c(OC)c1OC)-c1ccc(N3CCN(C)CC3)c(=O)cc1[C@@H](NC(C)=O)CC2`?
USP8 inh: -36; USP17 block: -11; USP28 inh: -8; USP30 inh: -13; USP10 inh: -7

Results for Cn1c(CCN2CCOCC2)nc2cc(NC(=O)C3CCCCC3)ccc21 ?
USP8 inh: 22; USP17 block: 11; USP28 inh: 8; USP30 inh: 26; USP10 inh: 3

How did O=C(Nc1ccc(C(F)(F)F)cc1)C1CC(=O)N(c2ccc3c(c2)OCCO3)C1 (centres undefined) do in these assays?
USP8 inh: 25; USP17 block: 35*; USP28 inh: 19; USP30 inh: 34*; USP10 inh: 10

Results for O=C(NC1CC1)c1cn(-c2ccc(-c3nc(C4CC4)no3)cn2)cn1 ?
USP8 inh: -61; USP17 block: 0; USP28 inh: -7; USP30 inh: 5; USP10 inh: 0

Results for CC1=C(c2ccc(F)cc2)S(=O)(=O)N=C1Nc1cccc(F)c1 ?
USP8 inh: 9; USP17 block: -45; USP28 inh: 1; USP30 inh: 10; USP10 inh: 8

Results for Cc1cc(C)c2nc(NC(=O)c3cc(-c4ccc(C)c(F)c4)on3)sc2c1 ?
USP8 inh: 24; USP17 block: 11; USP28 inh: 11; USP30 inh: 27; USP10 inh: 16

How did CC1=CN2C(=N)/C(=C/c3cn(Cc4ccc(Cl)cc4)c4ccccc34)C(=O)N=C2S1 do in these assays?
USP8 inh: -97; USP17 block: -186; USP28 inh: -274; USP30 inh: inactive; USP10 inh: -9

Results for COc1cc(OC)cc(C(=O)Nc2cccc(N3CCCC3=O)c2)c1 ?
USP8 inh: -12; USP17 block: 5; USP28 inh: 29; USP30 inh: -1; USP10 inh: 0

What do the screens show for `Cc1ccc(S(=O)(=O)N2CCC(n3cnc4ccc(C)cc4c3=O)CC2)cc1`?
USP8 inh: 0; USP17 block: 18; USP28 inh: 14; USP30 inh: 35*; USP10 inh: 2

What do the screens show for `O=C(CNC(=O)c1cc2ccccc2[nH]1)Nc1ccc2c(c1)OCCO2`?
USP8 inh: 5; USP17 block: 51*; USP28 inh: 18; USP30 inh: 25; USP10 inh: 5

How did CN1C(=O)c2ccccc2C(C(=O)Nc2nc3ccccc3s2)C1c1cccs1 (centres undefined) do in these assays?
USP8 inh: -25; USP17 block: 37*; USP28 inh: -8; USP30 inh: -15; USP10 inh: 1

Results for COc1cccc(C(=O)Nc2nc(-c3nnn(-c4ccc(C)c(F)c4)c3C)ns2)c1 ?
USP8 inh: 56*; USP17 block: 61*; USP28 inh: 64*; USP30 inh: 95*; USP10 inh: 48*

Results for NC(=O)C1CN(C(=O)c2ccc(Cl)cc2F)c2ccccc2O1 (centres undefined) ?
USP8 inh: -2; USP17 block: -13; USP28 inh: -3; USP30 inh: 0; USP10 inh: 2

Source: PubChem (Buhrlage Lab, Dana-Farber Cancer Institute and Novartis Institutes for BioMedical Research (Cambridge, Mass))
